The nature of assay [1]: qHTS assay to identify small molecule agonists of the hypoxia (HIF-1) signaling pathway - cell viability counter screen (AID 1224844; calls by dose curve; further: nearly all actives have a fitted effect of over 50% in size). The essentials:
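Cytotoxicity measured by CellTiter-Glo ATP luminescence in the wells also read for beta-lactamase signal. Cells were HRE-bla ME-180 (2,000/well, 0.5% dialyzed FBS), exposed to compounds for 17 h at 37C.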

The nature of assay [2]: qHTS assay to identify small molecule agonists of H2AX (AID 1224845; active means well fitted activation curve with a large enough effect in the signal ratio in the repeat runs, not every such curve was filed as active; the % refers to the signal ratio; further: potency means the concentration at half of the fitted maximal effect). The method, boiled down:
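Wild-type CHO-K1 cells plated overnight, then exposed 3 hr at 37C to compounds at 15 concentrations (0.76% DMSO). Lysed, then HTRF anti-pH2AX(S139)-cryptate/anti-H2AX-d2 detection after 24 hr at room temperature; emissions 665 and 620 nm.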

A short description of assay [3]: qHTS assay to identify small molecule agonists of the hypoxia (HIF-1) signaling pathway (AID 1224846; active means well fitted activation curve with a large enough effect in the signal ratio in the repeat runs, not every such curve was filed as active; the % refers to the signal ratio). The method, boiled down: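 Compounds added to ME-180 cells carrying hypoxia-response-element beta-lactamase reporter (0.5% dialyzed FBS, 5 h preplating), 17 h at 37C; agonist activity detected by CCF4-AM B/G FRET read-out.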
A short description of assay [4]: qHTS assay to identify small molecule agonists of H2AX - cell viability counter screen (AID 1224847; calls by dose curve; further: nearly all actives have a fitted effect of over 30% in size; further: potency means the concentration at half of the fitted maximal effect). The method, boiled down:
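Cytotoxicity counter screen in wild-type CHO-K1 cells: a 3 hr compound treatment at 37C across 15 concentrations, followed by CellTiter-Glo luminescence to gauge viable cells.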

A short description of assay [5]: qHTS assay to identify small molecule antagonists of the estrogen related receptor (ERR) signaling pathway from Tox21 library (AID 1224848). Further: nearly all actives have a fitted effect of over 50% in size. Further: potency means the concentration at half of the fitted maximal effect. The method, boiled down:
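Tox21 10K compounds in DMSO tested for ERR pathway antagonism in NTP's ERR cell line; 18 h, 37 C exposure; ONE-Glo luminescence.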

Assay [6] in a line: qHTS assay to identify small molecule agonists of the estrogen related receptor (ERR) signaling pathway from Tox21 library (AID 1224849; calls by dose curve; further: nearly all actives have a fitted effect of over 15% in size). To be noted: ERR reporter cell line, ONE-Glo luciferase, 18 h. The essentials: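 Luminescent agonist read-out (One-Glo, 30-minute room-temperature incubation) following 18-hour compound treatment at 37 C of the ERR cell line, which had been plated 6 hours before dosing.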

Assay [7] in a line: qHTS RealTime-Glo MT Cell Viability Assay in HepG2 cells - 24 hour (AID 1224867). Further: nearly all actives have a fitted effect of over 50% in size. Further: potency means the concentration at half of the fitted maximal effect. The method, boiled down:
(§1)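 HepG2 cells were seeded at 600 cells/well together with NanoLuc luciferase and a cell-permeant prosubstrate, preincubated 5 h at 37 C/5% CO2, then pin-dosed with compounds in DMSO. Nonlytic luminescence from viable cells was read at each time point.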

The nature of assay [8]: qHTS RealTime-Glo MT Cell Viability Assay in HEK293 cells - 32 hour (AID 1224868). Further: nearly all actives have a fitted effect of over 50% in size. Further: potency means the concentration at half of the fitted maximal effect. The essentials: (§2)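 HEK293 cells were seeded at 600 cells/well together with NanoLuc luciferase and cell-permeant prosubstrate, preincubated 5 h at 37 C/5% CO2, then given compound in DMSO by pintool. Luminescence from viable-cell prosubstrate reduction was read repeatedly over 40 h.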
Assay [9] in a line: A CellTox Green Cytotoxicity Assay to monitor cytotoxicity in HEK293 cells - 0 hour (AID 1224869). Further: nearly all actives have a fitted effect of over 50% in size. The method, boiled down: (§3)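 Fluorescence from a DNA-binding dye excluded by viable cells was measured repeatedly in the same HEK293 wells (600 cells/well) during continuous compound exposure at 37 C. Each assay gives one read point: 0, 8, 16, 24, 32 or 40 h.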
Assay [10] in a line: A CellTox Green Cytotoxicity Assay to monitor cytotoxicity in HEK293 cells - 40 hour (AID 1224871). Further: nearly all actives have a fitted effect of over 45% in size. Further: potency means the concentration at half of the fitted maximal effect. The method, boiled down:
as §3

The nature of assay [11]: qHTS RealTime-Glo MT Cell Viability Assay in HEK293 cells - 16 hour (AID 1224872). Further: nearly all actives have a fitted effect of over 50% in size. Further: potency means the concentration at half of the fitted maximal effect. The method, boiled down: as §2
Assay [12] can be described thus: qHTS RealTime-Glo MT Cell Viability Assay in HepG2 cells - 8 hour (AID 1224873). Further: nearly all actives have a fitted effect of over 55% in size. The essentials: (§4)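 HepG2 cells mixed with RealTime-Glo MT reagents (NanoLuc plus cell-permeant prosubstrate) were seeded at 600 cells/well, incubated 5 h at 37 C/5% CO2, then pinned with compounds in DMSO; nonlytic luminescence tracked viability during 40 h treatment.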
The nature of assay [13]: qHTS RealTime-Glo MT Cell Viability Assay in HEK293 cells - 40 hour (AID 1224874). Further: nearly all actives have a fitted effect of over 50% in size. Further: potency means the concentration at half of the fitted maximal effect. As to conditions: RealTime-Glo luminescence; max response: stronger effect = lower value. The essentials: (§5)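 Luminescence, which tracks viable cell number through reduction of the prosubstrate to a NanoLuc substrate, was read over continuous 37 C culture. Cells (600/well) were premixed with reagent and rested 5 h before 23 nL of compound in DMSO was pinned.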

Assay [14] in a line: A CellTox Green Cytotoxicity Assay to monitor cytotoxicity in HEK293 cells - 24 hour (AID 1224875). Further: nearly all actives have a fitted effect of over 45% in size. The method, boiled down:
as §3

Assay [15] in a line: A CellTox Green Cytotoxicity Assay to monitor cytotoxicity in HepG2 cells - 16 hour (AID 1224876). Further: nearly all actives have a fitted effect of over 45% in size. Further: potency means the concentration at half of the fitted maximal effect. The essentials: (§6)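 Real-time cytotoxicity: fluorescence of a cell-impermeant cyanine dye binding DNA of dead HepG2 cells, measured repeatedly (0–40 h) during compound exposure at 37 C. Cells seeded 600/well with reagent, dosed after 5 h.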
A short description of assay [16]: qHTS RealTime-Glo MT Cell Viability Assay in HepG2 cells - 32 hour (AID 1224877). Further: nearly all actives have a fitted effect of over 55% in size. Further: potency means the concentration at half of the fitted maximal effect. The essentials: as §1
Assay [17] is described as follows: A CellTox Green Cytotoxicity Assay to monitor cytotoxicity in HepG2 cells - 24 hour (AID 1224878). Further: nearly all actives have a fitted effect of over 45% in size. Further: potency means the concentration at half of the fitted maximal effect. The method, boiled down:
as §6

A short description of assay [18]: qHTS RealTime-Glo MT Cell Viability Assay in HEK293 cells - 0 hour (AID 1224880). The essentials: as §5
Assay [19] in a line: qHTS RealTime-Glo MT Cell Viability Assay in HepG2 cells - 40 hour (AID 1224870). Further: nearly all actives have a fitted effect of over 50% in size. Further: potency means the concentration at half of the fitted maximal effect. The method, boiled down: as §4
A short description of assay [20]: A CellTox Green Cytotoxicity Assay to monitor cytotoxicity in HepG2 cells - 40 hour (AID 1224879). Further: nearly all actives have a fitted effect of over 40% in size. Further: potency means the concentration at half of the fitted maximal effect. The essentials: as §6

Values joined by “and” are separate entries in the source; they are usually repeats but may differ in a detail not shown here. Identical values can stand only once. Inconclusive results are not listed. Some structures have more than one record in an assay (separate samples or runs), and their calls can disagree. Active and inactive are the calls of the source. Unless noted, the call rests on the fitted dose curve; in most records, active means well fitted curve in the direction sought with a large enough effect in the repeat runs; inconclusive means weak or mixed curves; inactive means no such curve, though single readings can be large; an effect the other way counts as inactive or inconclusive.
On the % scale 0 is the no-effect control and ±100 the full control effect.

Consider `O=[N+]([O-])/N=C1\NCCN1Cc1ccc(Cl)nc1`, for which the Potency result in assay [1], in assay [2], in [4], in assay [5], in [7] and in assay [8] was “inactive” each time. In addition, the Potency entry in [9], in assay [10], in assay [11], in [12], in assay [14] and in assay [15] was “inactive” in each case. The Potency entry in [16], in [17] and in assay [18] was “inactive” in each case. Also, the call in [3] was inactive. Besides, the values for the activity change, positive = activation in assay [6] (at 42.5 µM (top of the series)) and in assay [6] (at 92.4 µM (top of the series)) were 0.753% (inactive) and -0.637% (inactive), respectively. In addition, in assay [13], the max response is 1.13% (inactive) and 0.238% (inactive).
As to `CNC(=O)Oc1cccc2c1OC(C)(C)C2`, the Potency result in assay [1], in [2], in assay [4], in [5], in [7] and in assay [8] was “inactive” throughout. In addition, the Potency entry in assay [9], in assay [19], in [10], in assay [11], in assay [14] and in assay [15] was “inactive” in each case. Moreover, the Potency result in assay [16] and in assay [18] was “inactive” each time. Moreover, the molecule was called inactive in assay [3]. In addition, the activity change, positive = activation in assay [6] (at 92.4 µM (top of the series)) is 3.12% (inactive) and 1.27% (inactive). For the same molecule, the max response in assay [13] was -0.656% (inactive) and 0.539% (inactive).
Turning to `OC(c1ccc(Cl)cc1)(c1cncnc1)c1ccccc1Cl` (stereo not drawn), the Potency result in assay [1], in assay [9] and in assay [18] was “inactive” in each case. Moreover, the Potency is 91.4 µM (active) and inactive in [2]; 115 µM (active) in assay [4]; 11.1 µM (active) and 54.5 µM (active) in assay [5]; 31.4 µM (active) in [7]; 6.27 µM (active) and 24.5 µM (active) in assay [8]; 17.7 µM (active) and inactive in assay [19]. For the same molecule, the Potency is 19.8 µM (active) and inactive in [10]; 11.2 µM (active) in assay [11]; 5.59 µM (active) and 27.5 µM (active) in assay [13]; 49.8 µM (active) and inactive in assay [15]; 17.7 µM (active) and inactive in assay [16]; 25 µM (active) and inactive in assay [17]. In addition, the Potency in [20] is 17.7 µM (active) and inactive. The molecule was called inactive in assay [3]. Besides, the activity change, positive = activation in assay [6] (at 92.4 µM (top of the series)) is -83.4% (inactive) and -41.2% (inactive).
`CC(C)(O)C(=O)Nc1ccc([N+](=O)[O-])c(C(F)(F)F)c1`: the Potency result in [1], in assay [2], in assay [7], in assay [9], in [19] and in [10] was “inactive” in each case. Besides, the Potency result in [14], in assay [15], in assay [16], in assay [17], in [20] and in assay [18] was “inactive” each time. Besides, the molecule was called inactive in assay [3]. Moreover, the Potency in assay [4] was 57.8 µM (active) and 73.6 µM (active); in assay [5] it was 9.89 µM (active) and 17.8 µM (active); in assay [8], 25.1 µM (active) and 16 µM (active); in [11], 25.1 µM (active) and 25.3 µM (active); in [13] it was 22.3 µM (active) and 17.9 µM (active). Further, the activity change, positive = activation in [6] (at 42.5 µM (top of the series)) was -39.6% (inactive); in [6] (at 92.4 µM (top of the series)) it was -47.4% (inactive).
`COc1ccc(C=O)cc1OC`: the Potency entry in assay [1], in assay [2], in assay [4], in assay [5], in [7] and in assay [8] was “inactive” throughout. The Potency result in [9], in assay [10], in assay [11], in [12], in assay [14] and in assay [15] was “inactive” each time. For the same molecule, the Potency result in assay [16], in assay [17], in assay [20] and in [18] was “inactive” throughout. In [3], the molecule was called inactive. Also, in [6] (at 92.4 µM (top of the series)), the activity change, positive = activation is -3.94% (inactive) and -4.02% (inactive). Moreover, the max response in assay [13] is 1.59% (inactive) and -6.52% (inactive).
